# Measurements as given in the supplement of paper PMC6555819.
# Tests used:
# Assay in all cases: PBM binding z-score (relative to random genomic background probes); higher = stronger binding; sequences stand for … in GC…GCGATTGACAGCGTAGAATGAAGG
# [1] = tested on: RARb homodimer (NR concentration 270 nM)
# Summary of the method: (§1)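 The probes on custom Agilent 4×180K protein-binding microarrays were double-stranded, with 34-nt variable regions bearing direct-repeat seeds, single-nucleotide variants, half-site ablations and random human genomic background sequences. Incubation lasted 1 h with ligand-free nuclear receptor dimers in PBS pH 7.4, 2% milk, 0.02% Triton X-100, 1 mM DTT, 0.2 mg/mL BSA and 0.4 mg/ml salmon testes DNA. Antibodies against each partner (one per run) detected bound dimers, and fluorescence scans were regression-normalized. Binding z-scores take the random background probes as reference.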
# [2] = tested on: RARg:RXRa (NR concentration 270 nM, RXRa partner concentration 90 nM)
# Summary of the method: as §1
# [3] = tested on: RARg homodimer (NR concentration 270 nM)
# Summary of the method: as §1
# [4] = tested on: RXRa DBDmut IVT, anti-RXR (DBD mutation: RXRa K156A/R161A, NR concentration 90 nM)
# Summary of the method: as §1
# [5] = tested on: RXRa homodimer (NR concentration 180 nM)
# Summary of the method: as §1
# [6] = tested on: THRa:RXRa (NR concentration 90 nM, RXRa partner concentration 90 nM)
# Summary of the method: as §1
# [7] = tested on: THRa homodimer (NR concentration 90 nM)
# Summary of the method: as §1
# [8] = tested on: VDR:RXRa (NR concentration 270 nM, RXRa partner concentration 90 nM)
# Summary of the method: as §1
# [9] = tested on: VDR homodimer (NR concentration 270 nM)
# Summary of the method: as §1
sequence,measurement,setting,value
TAGCCTAGGTCATGGGCCAGTATGCCACGCGAAC,PBM binding z-score,[1],3.09
same,PBM binding z-score,[2],4.15
same,PBM binding z-score,[3],4.47
same,PBM binding z-score,[4],0.363
same,PBM binding z-score,[5],3.54
same,PBM binding z-score,[6],3.07
same,PBM binding z-score,[7],1.16
same,PBM binding z-score,[8],1.98
same,PBM binding z-score,[9],0.214
CGAACGAGGGCATCAGTTGATAGCAAATGCCGAT,PBM binding z-score,[1],0.822
same,PBM binding z-score,[2],0.928
same,PBM binding z-score,[3],1.83
same,PBM binding z-score,[4],2.49
same,PBM binding z-score,[5],0.686
same,PBM binding z-score,[6],0.964
same,PBM binding z-score,[7],-0.293
same,PBM binding z-score,[8],0.559
same,PBM binding z-score,[9],1.48
CCGACTAGGGCATAAGGTTACCATAAGCCAGCCC,PBM binding z-score,[1],1.76
same,PBM binding z-score,[2],2.19
same,PBM binding z-score,[3],1.34
same,PBM binding z-score,[4],-0.152
same,PBM binding z-score,[5],1.35
same,PBM binding z-score,[6],2.17
same,PBM binding z-score,[7],1.08
same,PBM binding z-score,[8],0.257
same,PBM binding z-score,[9],-0.17
TATACAGCGTCAAAGGCCAGAGTACGAATGTCGA,PBM binding z-score,[1],0.415
same,PBM binding z-score,[2],0.284
same,PBM binding z-score,[3],0.525
same,PBM binding z-score,[4],-1.06
same,PBM binding z-score,[5],0.258
same,PBM binding z-score,[6],-0.433
same,PBM binding z-score,[7],-1.11
same,PBM binding z-score,[8],-0.305
same,PBM binding z-score,[9],-0.0431
TAGCCTAGGTCATTGGGCCAATATAGTACGCATC,PBM binding z-score,[1],2.88
same,PBM binding z-score,[2],4.02
same,PBM binding z-score,[3],3.84
same,PBM binding z-score,[4],1.41
same,PBM binding z-score,[5],2.93
same,PBM binding z-score,[6],2.91
same,PBM binding z-score,[7],1.2
same,PBM binding z-score,[8],2.33
same,PBM binding z-score,[9],1.1
CGAACTAGGTCATCCAGGACAGTCAATACATTGA,PBM binding z-score,[1],3.04
same,PBM binding z-score,[2],4.11
same,PBM binding z-score,[3],5.21
same,PBM binding z-score,[4],2.72
same,PBM binding z-score,[5],3.39
same,PBM binding z-score,[6],3.81
same,PBM binding z-score,[7],2.01
same,PBM binding z-score,[8],4.83
same,PBM binding z-score,[9],2.52
CCTACTAGGCCAAGGTCATTGATCAGTCAAAGCA,PBM binding z-score,[1],3.74
same,PBM binding z-score,[2],3.86
same,PBM binding z-score,[3],3.68
same,PBM binding z-score,[4],2.31
same,PBM binding z-score,[5],3.64
same,PBM binding z-score,[6],3.52
same,PBM binding z-score,[7],3.01
same,PBM binding z-score,[8],3.48
same,PBM binding z-score,[9],3.34
CGTCCAAGGTCAAGGTCAGTGAAAGAGACTCGAA,PBM binding z-score,[1],5.29
same,PBM binding z-score,[2],6.79
same,PBM binding z-score,[3],7.8
same,PBM binding z-score,[4],3.95
same,PBM binding z-score,[5],6.28
same,PBM binding z-score,[6],4.39
same,PBM binding z-score,[7],3.78
same,PBM binding z-score,[8],4.7
same,PBM binding z-score,[9],2.89
AATACAGGGTCATCGCAGGCCAGAGTACGCACAG,PBM binding z-score,[1],3.53
same,PBM binding z-score,[2],5.41
same,PBM binding z-score,[3],5.21
same,PBM binding z-score,[4],3.48
same,PBM binding z-score,[5],6.8
same,PBM binding z-score,[6],4.75
same,PBM binding z-score,[7],1.42
same,PBM binding z-score,[8],5.31
same,PBM binding z-score,[9],3.55
GGTGCTAGGTCAGGTTGGTCAGCTAACGGGTACG,PBM binding z-score,[1],3.2
same,PBM binding z-score,[2],2.9
same,PBM binding z-score,[3],4.21
same,PBM binding z-score,[4],0.112
same,PBM binding z-score,[5],1.38
same,PBM binding z-score,[6],1.94
same,PBM binding z-score,[7],1.19
same,PBM binding z-score,[8],1.25
same,PBM binding z-score,[9],0.971
CAAACTAGGTCGCGAAAGGTCAAAGTCGAATGAC,PBM binding z-score,[1],5.22
same,PBM binding z-score,[2],6.69
same,PBM binding z-score,[3],6.26
same,PBM binding z-score,[4],1.98
same,PBM binding z-score,[5],7.33
same,PBM binding z-score,[6],4.79
same,PBM binding z-score,[7],1.51
same,PBM binding z-score,[8],5.94
same,PBM binding z-score,[9],3.37
ACTATTAGTTGATACGAGGGCAACCGATAGGTTG,PBM binding z-score,[1],1.59
same,PBM binding z-score,[2],1.03
same,PBM binding z-score,[3],0.921
same,PBM binding z-score,[4],1.04
same,PBM binding z-score,[5],0.536
same,PBM binding z-score,[6],2.55
same,PBM binding z-score,[7],0.673
same,PBM binding z-score,[8],0.867
same,PBM binding z-score,[9],0.979
CCTACTAGGCCACGAAAGGTCATTGATTCAGTGA,PBM binding z-score,[1],4.71
same,PBM binding z-score,[2],4.9
same,PBM binding z-score,[3],4.91
same,PBM binding z-score,[4],1.22
same,PBM binding z-score,[5],5.5
same,PBM binding z-score,[6],3.85
same,PBM binding z-score,[7],1.29
same,PBM binding z-score,[8],4.42
same,PBM binding z-score,[9],2.66
ATATGCAGGTTAAGGGTCATTCAGGTTGGTTCGC,PBM binding z-score,[1],3.97
same,PBM binding z-score,[2],4.66
same,PBM binding z-score,[3],3.52
same,PBM binding z-score,[4],2.24
same,PBM binding z-score,[5],6.59
same,PBM binding z-score,[6],3.64
same,PBM binding z-score,[7],1.26
same,PBM binding z-score,[8],5.68
same,PBM binding z-score,[9],4.45
CCTTGTTGGTCAGGAGGTCACACACCGGATATGA,PBM binding z-score,[1],4.42
same,PBM binding z-score,[2],4.76
same,PBM binding z-score,[3],4.32
same,PBM binding z-score,[4],0.608
same,PBM binding z-score,[5],4.89
same,PBM binding z-score,[6],3.33
same,PBM binding z-score,[7],2.47
same,PBM binding z-score,[8],3.79
same,PBM binding z-score,[9],2.17
GCGACTGGGGGAAAGCAGGTTACCATAAGGTTGG,PBM binding z-score,[1],0.976
same,PBM binding z-score,[2],0.585
same,PBM binding z-score,[3],0.39
same,PBM binding z-score,[4],0.147
same,PBM binding z-score,[5],0.696
same,PBM binding z-score,[6],2.25
same,PBM binding z-score,[7],0.613
same,PBM binding z-score,[8],0.39
same,PBM binding z-score,[9],0.229
TCATATAAGTAAACAGGTGAAAGTCCGTAAGTTA,PBM binding z-score,[1],0.596
same,PBM binding z-score,[2],0.357
same,PBM binding z-score,[3],0.421
same,PBM binding z-score,[4],2.12
same,PBM binding z-score,[5],0.907
same,PBM binding z-score,[6],0.674
same,PBM binding z-score,[7],0.549
same,PBM binding z-score,[8],1.28
same,PBM binding z-score,[9],0.857
CCTTACGGGTCGAGGTTATAGCACGGGTGGTACG,PBM binding z-score,[1],1.42
same,PBM binding z-score,[2],1.78
same,PBM binding z-score,[3],1.16
same,PBM binding z-score,[4],-0.662
same,PBM binding z-score,[5],2.5
same,PBM binding z-score,[6],1.84
same,PBM binding z-score,[7],0.377
same,PBM binding z-score,[8],1.25
same,PBM binding z-score,[9],0.977
CCTTACGGGTCTCTGACAGGTTATAGCATTTGGA,PBM binding z-score,[1],-0.0333
same,PBM binding z-score,[2],0.29
same,PBM binding z-score,[3],0.275
same,PBM binding z-score,[4],0.321
same,PBM binding z-score,[5],0.277
same,PBM binding z-score,[6],0.0789
same,PBM binding z-score,[7],-0.175
same,PBM binding z-score,[8],-0.307
same,PBM binding z-score,[9],-0.188
ATCTCTAGGCAAAGTTCAGTGAAAGATCGATAGA,PBM binding z-score,[1],2.14
same,PBM binding z-score,[2],1.79
same,PBM binding z-score,[3],2.42
same,PBM binding z-score,[4],1.24
same,PBM binding z-score,[5],1.06
same,PBM binding z-score,[6],0.452
same,PBM binding z-score,[7],-0.26
same,PBM binding z-score,[8],1.06
same,PBM binding z-score,[9],1.48
CGTCCTAGGTCATAGGAGGTCAGTGAAGACAGAT,PBM binding z-score,[1],4.83
same,PBM binding z-score,[2],5.44
same,PBM binding z-score,[3],5.84
same,PBM binding z-score,[4],2.08
same,PBM binding z-score,[5],4.28
same,PBM binding z-score,[6],5.13
same,PBM binding z-score,[7],1.73
same,PBM binding z-score,[8],5.59
same,PBM binding z-score,[9],2.29
AGAATGAGGTTATACGGAGATCAGGGAAGAAAGT,PBM binding z-score,[1],1
same,PBM binding z-score,[2],1.95
same,PBM binding z-score,[3],1.1
same,PBM binding z-score,[4],1.68
same,PBM binding z-score,[5],2.26
same,PBM binding z-score,[6],2.33
same,PBM binding z-score,[7],0.836
same,PBM binding z-score,[8],1.56
same,PBM binding z-score,[9],0.95
ACTTACGGGTCAACGAGGTTATAGTACGCGTATA,PBM binding z-score,[1],3.9
same,PBM binding z-score,[2],5.7
same,PBM binding z-score,[3],5.01
same,PBM binding z-score,[4],2.85
same,PBM binding z-score,[5],6.32
same,PBM binding z-score,[6],4.14
same,PBM binding z-score,[7],1.34
same,PBM binding z-score,[8],7.78
same,PBM binding z-score,[9],4.38
ACTTACGGGTCAACGAGGTTATAGAACGCGTATA,PBM binding z-score,[1],3.89
same,PBM binding z-score,[2],5.69
same,PBM binding z-score,[3],5.34
same,PBM binding z-score,[4],2.56
same,PBM binding z-score,[5],6.54
same,PBM binding z-score,[6],4.21
same,PBM binding z-score,[7],1.21
same,PBM binding z-score,[8],7.78
same,PBM binding z-score,[9],3.53
ATCGAAAGGCCGTGAGGTGAGTATACAGAAAGGC,PBM binding z-score,[1],0.911
same,PBM binding z-score,[2],1.47
same,PBM binding z-score,[3],1.42
same,PBM binding z-score,[4],-0.765
same,PBM binding z-score,[5],0.904
same,PBM binding z-score,[6],1.93
same,PBM binding z-score,[7],0.902
same,PBM binding z-score,[8],-0.0584
same,PBM binding z-score,[9],-0.0558
GCTTGTAGATCAAGGTTAAGAAGGACTAAGCTAA,PBM binding z-score,[1],0.182
same,PBM binding z-score,[2],0.382
same,PBM binding z-score,[3],0.268
same,PBM binding z-score,[4],-0.0285
same,PBM binding z-score,[5],0.716
same,PBM binding z-score,[6],1.18
same,PBM binding z-score,[7],-0.165
same,PBM binding z-score,[8],0.438
same,PBM binding z-score,[9],-0.0273
